In the library only some 3.3% were active in any assay of this set; here they are far more common.
PHOSPHO1 inh: PHOSPHO1 (human) inhibition; inhibition, % at 13.3 µM; recombinant PHOSPHO1, absorbance phosphatase assay; Q8TCT1; hit rate 1.1% among 290,000; in the data active = inhibition above about 60%
Target sequence (Q8TCT1 whole entry, looked up): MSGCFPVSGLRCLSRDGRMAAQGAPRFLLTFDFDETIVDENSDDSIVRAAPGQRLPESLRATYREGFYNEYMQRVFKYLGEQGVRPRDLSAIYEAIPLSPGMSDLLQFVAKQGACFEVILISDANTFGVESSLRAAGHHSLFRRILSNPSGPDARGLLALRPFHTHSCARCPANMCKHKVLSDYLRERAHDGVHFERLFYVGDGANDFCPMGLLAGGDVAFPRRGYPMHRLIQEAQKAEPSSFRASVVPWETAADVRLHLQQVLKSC
H9c2 protect: protects H9c2 cardiomyocytes from peroxide injury; H2O2 injury protection, ATPLite, 2 h; protection from H2O2 cell death, % at 20 µM; hit rate 0.63% among 360,000;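 active = compounds giving at least 50% protection of heart cells from peroxide-induced death in the single-dose screen, raw or plate-pattern-corrected value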;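 note: 0% = DMSO wells with peroxide and 100% = DMSO wells without peroxide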
Calb FLC: C. albicans growth modulation with fluconazole | AID 1979 | hit rate 0.57% among 300,000 | growth inhibition, % (no concentration beside the values) | C. albicans CaCi-2 (fluconazole-resistant clinical isolate) + fluconazole, Alamar Blue growth, 48 h;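 active = growth inhibition above about 58% in most replicates, limit read from the data, passing the limit was not always enough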;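 note: all wells also contain fluconazole at 8 µg/ml as a sub-toxic cotreatment; 0% = median of DMSO wells and 100% = median of geldanamycin control wells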
Efflux pump mplx: blocks antifungal efflux pumps in multiplex yeast assay; inhibition, % at 10 µM; AID 485275; S. cerevisiae Candida pump triplex, Nile Red efflux; hit rate 0.44% among 330,000;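 active = plate passing quality check with inhibition over a set limit, or well fluorescence over plate mean plus 4 SD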;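 note: Nile Red retained in pooled yeast measured as flow cytometry median fluorescence; 0% = buffer negative control and 100% = Enniatin B positive control; higher means more Nile Red kept so more efflux inhibition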
KCC2 mod: KCC2 (human) Cl- transport modulation; KCC2 cells, thallium flux FluoZin-2 fluorescence; hit rate 2.2% among 190,000; Q9H2X9; B-score of Tl+ flux slope (higher = more flux/activation; lower = inhibition) at 10 µM;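 active = thallium flux slope and its plate-corrected score both differing from the plate sample mean at a set confidence after two filtering rounds, in either direction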;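 note: slope of fluorescence scaled to starting intensity during 10 to 20 s after thallium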
Yeast cmpd fluor: compound fluorescence in yeast efflux pump counter-screen; fluorescence ratio to DMSO, % at 10 µM; hit rate 4% among 1,700; S. cerevisiae AD/pABC3, flow cytometry; shares compounds with Efflux pump mplx;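 active = fluorescence ratio to DMSO above its plate's cutoff, the plate mean ratio plus 5 SD, cut at about 210% in these data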;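 note: unstained yeast with no Nile Red so the signal is compound autofluorescence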
Mdr1 pump inh: inhibitors of Candida albicans Mdr1 efflux pump | shares compounds with Efflux pump mplx | S. cerevisiae AD/CaMDR1, Nile Red efflux, flow cytometry | inhibition, % at 10 µM | hit rate 1% among 1,700; in the data active = inhibition above about 26%;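 note: 0% = DMSO vehicle and 100% = reference inhibitor; higher means more Nile Red retained so more efflux inhibition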
Cdr2 pump inh: blocks the Candida albicans Cdr2 efflux pump in yeast; shares compounds with Efflux pump mplx; S. cerevisiae AD/CaCDR2, Nile Red retention, flow cytometry; Nile Red retention ratio vs DMSO, % at 10 µM; hit rate 4% among 1,700; AID 588520; in the data active = Nile Red retention ratio vs DMSO above about 190%;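 note: higher ratio means more blocking of Cdr2 efflux of the dye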
Cdr1 pump inh: Candida Cdr1 efflux pump inhibition. shares compounds with Efflux pump mplx. S. cerevisiae AD/CaCDR1, Nile Red efflux, flow cytometry. inhibition, % at 10 µM. hit rate 1% among 1,700;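 active = inhibition above the screen-wide mean plus twice its standard deviation, cut at about 32% in these data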
* marks the source's active call; other numbers are inactive results; i = inactive; ? = inconclusive; · = no result given.

SMILES	PHOSPHO1 inh	H9c2 protect	Calb FLC	Efflux pump mplx	KCC2 mod	Yeast cmpd fluor	Mdr1 pump inh	Cdr2 pump inh	Cdr1 pump inh
CCn1c(=O)c2ccccc2n(Cc2ccc([N+](=O)[O-])cc2)c1=O	5	-2	33	0.6*	·	97	0	118	0
COc1ccccc1CNC(=O)CN(C)S(=O)(=O)c1ccc(F)cc1	9	-1	-2	0	·	·	·	·	·
CCOC(=O)C1C(=O)C=C(/C=C/c2ccc(N(C)C)cc2)CC1c1ccccc1 (centres undefined)	1	-6	-18	0.6*	-1.4	588*	0	125	0
Cc1onc(-c2ccccc2)c1C(=O)NC(=S)NNC(=O)c1ccncc1	5	6	2	0	0.9	·	·	·	·
O=C1CCCCN1CC(=O)N1CCCC(Nc2ccc(F)cc2)C1 (centres undefined)	18	4	?	0	·	·	·	·	·
CCOC(=O)c1c(NC(=O)COC(=O)c2ccncc2)sc(C)c1C	0	4	-2	0.5*	0.87	95	0	101	0
O=C(NC(=S)Nc1ccc2nc[nH]c2c1)c1ccccc1	-15	0	10	0	·	105	0	101	0
S=C(NCc1ccccc1)N1CCc2ccccc2C1	-22	-14	-4	0	-1.8	93	0	100	0
COc1ccccc1CNS(=O)(=O)c1ccc2c(c1)CC(C)N2C(=O)C1CCC1 (centres undefined)	-16	-17	-3	0	·	113	0	129	0
COc1ccc(C(=O)Nc2ccccc2C(N)=O)cc1	-36	-11	·	0	·	·	·	·	·
CC(C)Sc1cc(N2CCOCC2)nc(-c2ccccc2)n1	-11	-12	-15	0	0.2	106	0	108	0
CC(C)C(C)(C#N)NC(=O)COC(=O)C1CCN(S(=O)(=O)c2ccc3c(c2)OCCO3)CC1 (centres undefined)	·	11	·	·	·	·	·	·	·
CCOC(=O)c1ccc(NC(=O)c2ccccc2[N+](=O)[O-])cc1	-2	0	-12	0	-1.8	·	·	·	·
Cc1cc(NC(=O)c2ccc(F)cc2)n(C)n1	·	2	-2	0	·	·	·	·	·
Cc1ccc2c(c1)N(C)/C(=C/c1cccc[n+]1C)S2	-1	-16	64	1.2*	·	167	1	97	1
CCC1=NN2C(=N)/C(=C/c3c(C)nn(-c4ccccc4)c3Cl)C(=O)N=C2S1	-11	-1	-17	23*	0.91	110	0	106	0
CCCOc1cc(N(CC)CC)ccc1/C=C(/C#N)c1nc2ccc(C)cc2[nH]1	59	-10	5	0.7*	-0.83	241*	0	127	0
CC1(C)CC(NC(=O)c2cccc(Cl)c2)CC(C)(C)N1	36	2	25	0	·	·	·	·	·
Fc1ccc(-c2csc3[n+]2CCS3)cc1	-8	7	-63	3.0*	-1.6	91	0	89	0
Cc1ccc(S(=O)(=O)N(C)C[C@H]2Oc3c(NC(=O)Nc4cccc5ccccc45)cccc3C(=O)N([C@@H](C)CO)C[C@@H]2C)cc1	·	22	·	1	·	109	1	110	2
COc1ccc(-c2nc(Cn3c(SCc4ccc(C)cc4)nc4ccncc43)c(C)o2)cc1OC	26	-21	-12	0.4*	-0.25	103	0	102	0
COC(=O)c1sc(NC(=O)CSc2nnc(Cn3nnc4ccccc43)n2C)nc1C	-4	1	10	14*	0.26	105	0	94	0
Nc1nnc(SCC(=O)c2ccccc2)s1	25	27	-4	0	·	·	·	·	·
CC(C)OP(=O)(c1ccc(N(C)C)cc1)C(O)c1ccc(C(C)C)cc1 (centres undefined)	·	-4	4	0	·	·	·	·	·
O=C(CN1CCN(CC(=O)c2ccccc2)CC1)c1ccccc1	·	11	·	·	·	·	·	·	·
SMILES	PHOSPHO1 inh	H9c2 protect	Calb FLC	Efflux pump mplx	KCC2 mod	Yeast cmpd fluor	Mdr1 pump inh	Cdr2 pump inh	Cdr1 pump inh
COC(=O)C(Cc1ccccc1)NC(=O)CCNC(=O)c1ccco1 (centres undefined)	39	2	17	0.8*	·	91	0	85	0
Cc1ccc(NC(=O)c2cccc(S(=O)(=O)N(C)c3ccccc3)c2)cc1S(=O)(=O)N1CCOCC1	3	10	20	8.0*	-1.1	107	0	104	0
CC(=O)c1cccc(CN2CCCC(CCC(=O)NCc3ccc(C)o3)C2)c1 (centres undefined)	22	8	-9	0	·	·	·	·	·
O=C1c2ccccc2NC(c2ccc(-c3ccccc3F)o2)N1O (centres undefined)	·	47	·	0	·	·	·	·	·
COc1ccc(C(=O)OCC(=O)NCCN2C(=O)CSC2=O)cc1	2	3	-8	0	0.041	108	0	91	0
Fc1ccccc1/C=N/n1c(COc2ccccc2)n[nH]c1=S	-3	-11	1	0	·	·	·	·	·
CC(=O)Nc1ccc(S(=O)(=O)Nc2nnc(CC(C)(C)C)s2)cc1	-6	10	-2	0	0.34	·	·	·	·
C[C@H]1CN([C@@H](C)CO)C(=O)c2cccc(NC(=O)Nc3ccc(C(F)(F)F)cc3)c2O[C@@H]1CN(C)C(=O)Nc1ccc(F)cc1	·	36	·	0	·	110	0	97	0
CNC(=S)N/N=C/c1c(C(=O)OC)cnn1-c1ccc(F)cc1F	-1	6	11	0	2.2	·	·	·	·
COc1cccc(NC(=S)N2CCc3cc(OC)c(OC)cc3C2)c1	12	-4	5	0	-1.1	84	0	100	0
CC(C)CCN1CCC(n2nccc2NC(=O)C2CCOC2)CC1 (centres undefined)	9	1	40	1.4*	·	99	0	112	0
CC(C)C[C@H]1CNC(=S)N1C[C@H]1CCCN1C[C@H](Cc1ccc(O)cc1)N1C[C@H](CC(C)C)N(CCc2ccccc2)C1=S	·	-3	·	·	·	·	·	·	·
Nc1cc2c(cc1C(=O)c1cccc(Br)c1)OCCO2	37	-7	-2	0.6*	-1.6	100	0	104	0
CN(C(=O)c1ccc(NC(=O)c2ccco2)cc1)c1ccccc1	16	4	-1	0	·	103	0	93	0
CCOc1ccc(/C=c2\sc3nc(-c4ccco4)nn3c2=O)cc1OCC	36	13	20	0	·	115	0	103	0
CN1CCN(CC(=O)c2ccccc2F)CC1	-9	11	0	0	·	·	·	·	·
Cc1oc(-c2ccccc2Cl)nc1CS(=O)CC(=O)NCc1cccs1 (centres undefined)	-11	-1	-2	0	·	·	·	·	·
O=C1/C(=C\c2ccco2)SC(=S)N1c1ccc(O)cc1	-3	0	29	0.4*	-0.14	103	0	98	0
COc1ccc(Cn2cc(CN3CCOCC3)nn2)cc1	·	6	·	·	·	·	·	·	·

Screens as filed in PubChem.
